# Laboratory results: PubChem BioAssay
# Active and inactive are the calls of the source.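 The calls were made as follows: active = viability loss from added drug above about 55%, and viability with drug at most 40%, in both replicates (limit read from the data, passing the limit was not always enough); inconclusive = both conditions met in only one replicate; inactive = neither replicate meets both conditions.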
# Experiment: MRP1 drug-resistance reversers in H69AR cells – cell-based, doxorubicin co-treatment, pilot screen (AID 601)
# Conditions: H69AR cells + 2 uM doxorubicin, CellTiter-Glo, 72 h; at 10 µM; stronger effect = higher value
row,Structure (SMILES),differential viability (reversal)
1,CCCCn1cnc2c(cnn2-c2ccc(Cl)cc2)c1=O,-1.77% (inactive)
2,Cc1ccc(N2CCN(C(=O)c3ccccc3Br)CC2)c(C)c1,10.5% (inactive)
3,COc1cccc(CN2CCN(C(=O)c3ccco3)CC2)c1OC,6.7% (inactive)
4,CCOC(=O)c1nnn(CC(=O)Nc2cccc(OC)c2)c1C(=O)OCC,-2.59% (inactive)
5,O=C(CCN1C(=O)c2ccccc2C1=O)OCN1C(=O)c2ccccc2C1=O,-10.6% (inactive)
6,COc1ccccc1CC1(C)NC(=O)N(CC(=O)Nc2cc(C)on2)C1=O (stereo not given),9.12% (inactive)
7,c1ccc(CNc2c3c(nc4ncnn24)CCCC3)nc1,-4.29% (inactive)
8,Cc1cc(C(=O)OCCO)c(C#N)c(N)n1,-5.51% (inactive)
9,CN(c1ccccc1)S(=O)(=O)c1ccc(C(=O)OCC(=O)N2CCOCC2)cc1,21.5% (inactive)
10,CCC1C(=O)n2nc(-c3ccccc3)cc2N=C1C (stereo not given),8.73% (inactive)
11,NC(=O)c1c(NC(=O)CSc2nnc(-c3ccco3)n2-c2ccccc2)sc2c1CCC2,-37.9% (inactive)
12,CCN(Cc1cc2ccccc2[nH]c1=O)S(=O)(=O)c1ccccc1,-12.7% (inactive)
13,CCOC(=O)C1CCCN(Cc2nc(N)nc(Nc3ccc(C)cc3)n2)C1 (stereo not given),-1.19% (inactive)
14,COc1cccc(NC(=O)CSc2nnc(-c3cccs3)n2C)c1,12.2% (inactive)
15,O=C(Nc1cccc(C(=O)N2CCOCC2)c1)c1cccnc1,-9.23% (inactive)
16,C=CCn1c(=O)[nH]c2cc(C(=O)N3CCN(c4cc(C)ccc4C)CC3)ccc2c1=O,7.67% (inactive)
17,COc1ccc(C2/C(=C(/O)c3cnn(-c4ccccc4)c3C)C(=O)C(=O)N2CCN(C)C)cc1OC (stereo not given),1.86% (inactive)
18,COCCN(C(=O)Cn1nnc2ccccc21)C(C(=O)NC1CCCC1)c1cc(OC)ccc1OC (stereo not given),-0.19% (inactive)
19,O=C(OCC(=O)N1CCc2ccccc21)C1=COCCO1,18.2% (inactive)
20,O=C(CCn1c(=O)sc2ccccc21)NC1=NCCS1,4.68% (inactive)

row,Structure (SMILES),differential viability (reversal)
1,CC(C)COC(=O)C1[C@H]2C(=O)N(Cc3cccs3)C[C@]23C=C[C@H]1O3 (stereo not given in full),1.3% (inactive)
2,O=C(Cn1nnc(-c2cccc(C(F)(F)F)c2)n1)NC(=O)NCc1ccco1,-3.41% (inactive)
3,Cn1c(=O)c(C(=O)Nc2cccnc2)c(O)c2ccccc21,-9.81% (inactive)
4,O=S(=O)(c1cccc(-c2nnco2)c1)N1CCCC1,2.63% (inactive)
5,CCOc1ccc2c(c1)sc1nc(C(=O)OC)cc(=O)n12,-0.545% (inactive)
6,O=C(c1cccn2c(=O)c3cc(Cl)ccc3nc12)N1CCOCC1,20.2% (inactive)
7,CC1(C)CNC(=O)CC(C)(C)N1O,3.01% (inactive)
8,O=C(CSc1nnnn1C1CCCC1)Nc1cccc(NC(=O)c2ccco2)c1,13.4% (inactive)
9,Cc1onc(-c2ccccc2)c1C(=O)Nc1ccnn1C1CCCCC1,-4.68% (inactive)
10,O=C1C(c2ccncc2)=C(O)c2ccccc21,-3.63% (inactive)
11,CC(NC(=O)Cc1cccs1)c1ccc2c(c1)OCO2 (stereo not given),13.7% (inactive)
12,O=C(c1cnn2c(C(F)F)cc(C3CC3)nc12)N1CCOCC1,19.2% (inactive)
13,COc1ccc(-c2cc(C(F)F)n3ncc(C(=O)NCC4CCCO4)c3n2)cc1 (stereo not given),-3.58% (inactive)
14,Cn1c(SCC(=O)Nc2ccc3c(c2)oc2ccccc23)nnc1-c1ccccc1,-7.74% (inactive)
15,COC(=O)Nc1ccc(S(=O)(=O)N(C)CC(F)(F)C(F)F)cc1,-1.14% (inactive)
16,Cc1cccc(C2CC(c3ccc(Br)cc3)Nc3nc(N)nn32)c1 (stereo not given),-14.7% (inactive)
17,Cc1cnc(C(=O)OCC(=O)Nc2ccc(Cl)cc2Cl)cn1,16.4% (inactive)
18,CCOC(=O)C1CCN(C(=O)c2ccc(OC)cc2OC)CC1,5.9% (inactive)
19,CN(Cc1ccccc1)Cc1c[nH]c2ccccc12,-6.54% (inactive)
20,CCN(C(=O)COC(=O)c1cc(C)n(-c2ccc(F)cc2)c1C)C1CCS(=O)(=O)C1 (stereo not given),-0.795% (inactive)

# Same assay, conditions: H69AR cells + 2 uM doxorubicin, CellTiter-Glo, 72 h; measured here: viability with 2 uM doxorubicin; at 10 µM; stronger effect = lower value
row,Structure (SMILES),viability [%]
1,CCCCn1cnc2c(cnn2-c2ccc(Cl)cc2)c1=O,87.9
2,Cc1ccc(N2CCN(C(=O)c3ccccc3Br)CC2)c(C)c1,78.6
3,COc1cccc(CN2CCN(C(=O)c3ccco3)CC2)c1OC,96.5
4,CCOC(=O)c1nnn(CC(=O)Nc2cccc(OC)c2)c1C(=O)OCC,86.3
5,O=C(CCN1C(=O)c2ccccc2C1=O)OCN1C(=O)c2ccccc2C1=O,102
6,COc1ccccc1CC1(C)NC(=O)N(CC(=O)Nc2cc(C)on2)C1=O (stereo not given),83.6
7,c1ccc(CNc2c3c(nc4ncnn24)CCCC3)nc1,89.5
8,Cc1cc(C(=O)OCCO)c(C#N)c(N)n1,97.6
9,CN(c1ccccc1)S(=O)(=O)c1ccc(C(=O)OCC(=O)N2CCOCC2)cc1,89.4
10,CCC1C(=O)n2nc(-c3ccccc3)cc2N=C1C (stereo not given),90.2
11,NC(=O)c1c(NC(=O)CSc2nnc(-c3ccco3)n2-c2ccccc2)sc2c1CCC2,66.8
12,CCN(Cc1cc2ccccc2[nH]c1=O)S(=O)(=O)c1ccccc1,99.8
13,CCOC(=O)C1CCCN(Cc2nc(N)nc(Nc3ccc(C)cc3)n2)C1 (stereo not given),88.6
14,COc1cccc(NC(=O)CSc2nnc(-c3cccs3)n2C)c1,85.3
15,O=C(Nc1cccc(C(=O)N2CCOCC2)c1)c1cccnc1,100
16,C=CCn1c(=O)[nH]c2cc(C(=O)N3CCN(c4cc(C)ccc4C)CC3)ccc2c1=O,33.6
17,COc1ccc(C2/C(=C(/O)c3cnn(-c4ccccc4)c3C)C(=O)C(=O)N2CCN(C)C)cc1OC (stereo not given),98.7
18,COCCN(C(=O)Cn1nnc2ccccc21)C(C(=O)NC1CCCC1)c1cc(OC)ccc1OC (stereo not given),94.1
19,O=C(OCC(=O)N1CCc2ccccc21)C1=COCCO1,67.9
20,O=C(CCn1c(=O)sc2ccccc21)NC1=NCCS1,86.9

row,Structure (SMILES),viability [%]
1,CC(C)COC(=O)C1[C@H]2C(=O)N(Cc3cccs3)C[C@]23C=C[C@H]1O3 (stereo not given in full),89.8
2,O=C(Cn1nnc(-c2cccc(C(F)(F)F)c2)n1)NC(=O)NCc1ccco1,77.5
3,Cn1c(=O)c(C(=O)Nc2cccnc2)c(O)c2ccccc21,98.2
4,O=S(=O)(c1cccc(-c2nnco2)c1)N1CCCC1,92.8
5,CCOc1ccc2c(c1)sc1nc(C(=O)OC)cc(=O)n12,85.4
6,O=C(c1cccn2c(=O)c3cc(Cl)ccc3nc12)N1CCOCC1,96
7,CC1(C)CNC(=O)CC(C)(C)N1O,92.6
8,O=C(CSc1nnnn1C1CCCC1)Nc1cccc(NC(=O)c2ccco2)c1,97
9,Cc1onc(-c2ccccc2)c1C(=O)Nc1ccnn1C1CCCCC1,95.3
10,O=C1C(c2ccncc2)=C(O)c2ccccc21,85.9
11,CC(NC(=O)Cc1cccs1)c1ccc2c(c1)OCO2 (stereo not given),86.2
12,O=C(c1cnn2c(C(F)F)cc(C3CC3)nc12)N1CCOCC1,93.5
13,COc1ccc(-c2cc(C(F)F)n3ncc(C(=O)NCC4CCCO4)c3n2)cc1 (stereo not given),77.2
14,Cn1c(SCC(=O)Nc2ccc3c(c2)oc2ccccc23)nnc1-c1ccccc1,77.1
15,COC(=O)Nc1ccc(S(=O)(=O)N(C)CC(F)(F)C(F)F)cc1,94.2
16,Cc1cccc(C2CC(c3ccc(Br)cc3)Nc3nc(N)nn32)c1 (stereo not given),102
17,Cc1cnc(C(=O)OCC(=O)Nc2ccc(Cl)cc2Cl)cn1,86.3
18,CCOC(=O)C1CCN(C(=O)c2ccc(OC)cc2OC)CC1,100
19,CN(Cc1ccccc1)Cc1c[nH]c2ccccc12,96.3
20,CCN(C(=O)COC(=O)c1cc(C)n(-c2ccc(F)cc2)c1C)C1CCS(=O)(=O)C1 (stereo not given),104
